The whole screen tested about 140,000 compounds, of which about 80 (0.06%) were called active. The entries come from a sample that favours actives as a whole. A number with no mark means an inactive call. Rule as the data show it: active = displacement above about 50%; inactive = the rest.
biological target: Heat shock 70 kDa protein 1A (Homo sapiens) (UniProt P0DMV8); assay: small molecules displacing fluorescent ligand from Hsp70 – biochemical, fluorescence polarization, primary screen (AID 583); conditions: Hsp70 fluorescence polarization probe displacement, mP; at 20 µM; active compounds read high;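 also: plate controls were vehicle for no effect and reference ligand for full effect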
Sequence (P0DMV8 whole entry, looked up): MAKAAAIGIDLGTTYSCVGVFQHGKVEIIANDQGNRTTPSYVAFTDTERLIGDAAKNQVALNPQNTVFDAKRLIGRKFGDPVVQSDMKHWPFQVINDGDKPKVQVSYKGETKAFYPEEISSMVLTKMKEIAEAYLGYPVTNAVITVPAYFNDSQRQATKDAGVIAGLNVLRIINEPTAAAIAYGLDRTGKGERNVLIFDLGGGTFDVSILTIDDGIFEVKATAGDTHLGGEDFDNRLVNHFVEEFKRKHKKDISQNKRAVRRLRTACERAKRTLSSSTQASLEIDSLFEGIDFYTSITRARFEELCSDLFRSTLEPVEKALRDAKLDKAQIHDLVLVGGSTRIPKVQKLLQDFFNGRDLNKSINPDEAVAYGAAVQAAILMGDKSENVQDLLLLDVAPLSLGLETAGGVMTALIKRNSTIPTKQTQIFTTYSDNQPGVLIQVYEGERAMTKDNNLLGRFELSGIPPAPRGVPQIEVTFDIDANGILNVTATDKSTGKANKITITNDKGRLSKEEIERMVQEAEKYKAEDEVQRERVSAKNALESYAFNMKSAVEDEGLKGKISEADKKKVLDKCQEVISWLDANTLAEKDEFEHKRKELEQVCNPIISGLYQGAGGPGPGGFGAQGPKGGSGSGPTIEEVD

Row | SMILES | displacement
1 | CC(C)c1ccc(N2C(=O)NC(=O)/C(=C/c3ccco3)C2=O)cc1 | -1.4%
2 | CC(C)(C)c1ccc(OCCOc2ccccc2C=C2C(=O)NC(=O)NC2=O)cc1 | -4.4%
3 | C=CCN1C(=O)/C(=C\c2cccn2-c2ccc([N+](=O)[O-])cc2)C(=O)NC1=S | 20.3%
4 | COc1cc(/C=N/n2cnnc2)ccc1OC(=O)N(C)C | 0.2%
5 | CCOc1ccc(NC(=S)NC2CN3CCC2CC3)cc1 (centres undefined) | -0.4%
6 | CN(C)c1ccc(C=C2C(=O)NC(=S)N(c3ccccc3F)C2=O)cc1 | -0.7%
7 | O=C1NC(=S)N(c2cccc(Br)c2)C(=O)/C1=C/c1cccs1 | -3%
8 | CCOC(=O)C1C(=O)NC2(C)CC1c1cc(OC)ccc1O2 (centres undefined) | 7.2%
9 | COc1ccc(CN2C(=O)NC(=O)/C(=C\c3ccoc3)C2=O)cc1 | -10%
10 | COc1ccccc1N1CCN(Cc2ccccc2F)CC1 | -0.6%
11 | Cc1c(C(=O)N2CCC3(CC2)OCCO3)sc2ncnc(N(C)c3ccccc3)c12 | 0.4%
12 | C=CCN1C(=O)NC(=O)C(=Cc2cccn2C)C1=O | 0.2%
13 | COc1ccc(N2C(=O)/C(=C/c3ccc(-c4cc(C(=O)O)ccc4Cl)o3)C(=O)NC2=S)cc1 | 5%
14 | C#CCNc1ccncc1S(=O)(=O)NC(=O)NC(C)C | 5.1%
15 | O=C1NC(=S)N(c2cccc(Br)c2)C(=O)/C1=C/c1ccco1 | 95.8% (active)
16 | O=C1NC(=O)N(c2cccc(Br)c2)C(=O)/C1=C/c1ccco1 | 98.6% (active)
17 | O=C1NC(=O)N(c2ccc(Cl)cc2)C(=O)/C1=C/c1ccc(Br)o1 | -0.1%
18 | O=S(=O)(c1ccccc1)N1CC1c1ccccc1 (centres undefined) | 0.1%
19 | CCC1(Cc2ccccc2)C(=O)NC(=O)NC1=O | 1.5%
20 | C=CCN1C(=O)/C(=C\c2cccn2-c2cccc([N+](=O)[O-])c2)C(=O)NC1=S | 60.8% (active)
21 | c1cc(CN2CCN(C3C4CC5CC(C4)CC3C5)CC2)ccn1 (centres undefined) | 5.7%
22 | CN1CCN(c2nccc3c2ncn3C)CC1 | -5.2%
23 | O=C1NC(=S)N(c2ccccc2)C(=O)/C1=C/c1ccco1 | 83.4% (active)
24 | Cc1cccc(N2C(=O)NC(=O)C(=Cc3ccco3)C2=O)c1 | 9.1%
25 | CCOc1ccc(N2C(=O)/C(=C/c3ccc(C)o3)C(=O)NC2=S)cc1 | -26.6%
26 | COc1ccc(N2C(=O)/C(=C/c3ccc(I)o3)C(=O)NC2=S)cc1 | 92% (active)
27 | Cc1ccc(C=C2C(=O)NC(=S)N(c3ccccc3F)C2=O)s1 | -0.4%
28 | CN1C(=O)C(C2c3ccccc3C(=O)N2Cc2ccccc2)C(=O)N(C)C1=O (centres undefined) | -7%
29 | CCc1nc2ccccc2c(=O)n1-c1ccc2ccccc2c1 | 0.4%
